NPC1 promoter act: activators of NPC1 promoter; Huh7 NPC1 promoter luciferase reporter, 24 h; Potency, µM (series often up to 9.22 µM), inactives show top-dose activation, actives largely listed as activators; AID 485313; 320,000 compounds, 2.4% hits; note: % of control where 0% means no effect; nearly all actives have a fitted effect of over 60% in size
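Huh7 cells stably carrying NPC1 promoter–luciferase, plated in Opti-MEM with 10% FBS for 2 h, were exposed to compound in DMSO for 24 h at 37 °C; luciferase reagent was added for 10 min and luminescence read.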
FLuc modulator: counter-screen for miR-21 project: firefly luciferase inhibitors or activators; Potency, µM (doses to about 57.5 µM), inactives show top-dose activity change, negative = inhibition, hits mostly inhibitors; 360,000 compounds, 6.9% hits; purified FLuc, Km substrates, luminescence inhibition;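 note: plate controls were vehicle for no effect and reference inhibitor for full effect; nearly all actives have a fitted effect of over 55% in size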
Target sequence (P08659 whole entry, looked up): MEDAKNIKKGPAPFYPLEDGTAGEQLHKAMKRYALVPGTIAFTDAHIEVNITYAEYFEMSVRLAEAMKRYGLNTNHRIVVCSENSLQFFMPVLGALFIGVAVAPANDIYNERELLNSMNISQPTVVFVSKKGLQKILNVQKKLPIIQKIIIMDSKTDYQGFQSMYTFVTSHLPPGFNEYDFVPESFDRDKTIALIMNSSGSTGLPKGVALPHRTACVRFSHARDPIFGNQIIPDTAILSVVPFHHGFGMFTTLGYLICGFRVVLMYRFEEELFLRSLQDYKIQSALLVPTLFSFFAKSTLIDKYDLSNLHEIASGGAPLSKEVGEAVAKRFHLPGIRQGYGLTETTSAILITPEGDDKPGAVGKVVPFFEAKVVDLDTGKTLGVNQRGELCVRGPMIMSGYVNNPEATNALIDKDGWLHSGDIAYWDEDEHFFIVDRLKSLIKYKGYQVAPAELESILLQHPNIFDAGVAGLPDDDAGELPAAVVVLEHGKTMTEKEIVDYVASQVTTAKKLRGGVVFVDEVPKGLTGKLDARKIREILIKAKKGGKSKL
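Biochemical qHTS of compounds, final roughly 60 µM downward over six points, against 10 nM purified firefly luciferase using Km concentrations of substrates (10 uM D-luciferin, 10 uM ATP) in Tris acetate pH 7.5 buffer; luminescence output.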
SMN2 splice enh: increases expression of the SMN2 splice variant; HEK293 SMN2-luciferase splicing reporter, luminescence, 30-36 h; Potency, µM (doses to about 46.1 µM), without a hit: at the top dose activity change, positive = activation, most hits filed as activators; 210,000 compounds, 2.8% hits; AID 1458; note: % of control where 0% means no effect; nearly all actives have a fitted effect of over 55% in size
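HEK293 cells carry an SMN2 minigene-luciferase reporter in which exon 7 inclusion puts luciferase in frame. Cells were seeded at 2000 cells/well, attached for 10-12 hours, then exposed to compounds for 30-36 hours at 37C before ONE-Glo luminescence.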
Rab9 promoter act: Rab9 promoter activation; Huh7 Rab9 promoter-luciferase reporter, luminescence, 24 h; Potency, µM (titrated, usually from 9.22 µM), inactives show at the top dose activation, negative = inhibition, hits mostly activators; 320,000 compounds, 2.8% hits; AID 485297; note: % of control where 0% means no effect; nearly all actives have a fitted effect of over 60% in size
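Huh7 cells stably carrying a Rab9 promoter-luciferase reporter, 1500 cells per well in OP-MEM I with 10% FBS, treated with compound 24 hours at 37C. Luciferase activity read by luminescence after 10 minutes with Amplite reagent.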
ELG1 genotoxic: induces genotoxicity in HEK293T cells with luciferase-tagged ELG1; HEK293T ELG1-luciferase reporter, luminescence, 16 h; Potency, µM (highest dose often 46 µM), inactives show at the highest dose activity change, positive = activation, actives largely listed as activators; 330,000 compounds, 1.3% hits; note: % of control where 0% means no effect; nearly all actives have a fitted effect of over 60% in size
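DMSO vehicle served as control against compound-treated ELG1-luciferase HEK293T cells; exposure lasted 16 hr at 37 °C and 5% CO2, followed by ONE-Glo luminescence detection after 30 min.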
ELG1 DNA repair: ELG1-dependent DNA repair inhibition | Potency, µM (highest dose often 46.1 µM), without a hit: top-dose activity change, negative = inhibition, most hits filed as inhibitors | HEK293T ELG1-luciferase reporter, luminescence, 16 h; DNA damage induced by 5-fluorouridine | 330,000 compounds, 2.3% hits | AID 504467; note: % is set by controls: 0 for no effect and ±100 for the full control effect; nearly all actives have a fitted effect of over 55% in size
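Reporter activity after DNA damage by 5-fluorouridine is monitored. Compound-treated cells incubate 16 hr at 37 °C, then ONE-Glo is added for 30 min before luminescence reading.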
* hit, by the source's call; ? = inconclusive; . = no result given; [ ] = dose if it differs, or a comment. Most compounds without a hit are left out; they make up all but 9.2% or so of the library. Calls come from the whole dose curve; as a rule, active = well fitted curve in the direction sought with a large enough effect; inconclusive = small, poorly fitted or top-dose-only effect, or another doubt; inactive = no such curve, though single readings can be large; an effect the other way counts as inactive or inconclusive. Potency is the fitted concentration of half-maximal effect.

SMILES	NPC1 promoter act	FLuc modulator	SMN2 splice enh	Rab9 promoter act	ELG1 genotoxic	ELG1 DNA repair
CCOc1ccc(S(=O)(=O)N2CCN(CC(O)COc3cccc([N+](=O)[O-])c3)CC2)cc1 (stereo not given)	-44.0%	0.1%	.	-1.8%	-2.4%	14.6µM*
c1coc(-c2nnc(-c3ccco3)nn2)c1	?	16.9µM*	.	?	4.0%	8.9%
CCOC(=O)c1cc(-c2ccc(OC)cc2)nc2c1c(C)nn2CCC(N)=S	0.3%	-3.1%	-20.6%	-5.6%	-3.3%	11.6µM*
Cc1cc(C(=O)COC(=O)c2ccc(O)cc2O)c(C)n1C(C)C	3.55µM*	4.78µM*	.	3.55µM*	12.5%	-18.8%
C=CCSc1n[nH]c(-c2ccc(OC)cc2)n1	2.82µM*	15.1µM*	14.1µM*	2µM*	3.26µM*	?
Cc1cc(N2CCN(C(=O)c3ccco3)CC2)n2nc(-c3cccc(Cl)c3)cc2n1	-2.1%	4.5%	-30.6%	-8.7%	-53.2%	13µM*
O=S(=O)(N1CCCCC1)N1CCN(CC(O)COc2ccc3cc(Br)ccc3c2)CC1 (stereo not given)	-6.5%	0.1%	-53.2%	-12.4%	0.7%	13µM*
CCN1CCN(CCC(=O)Nc2ccc(C)cc2)CC1	7.0%	-0.6%	.	-1.5%	0.8%	-3.3%
Cn1cccc1C(=O)OCc1ccc(F)cc1	-3.2%	?	.	3.1%	?	11.0%
CC(On1c(-c2ccccc2)nc2ccc(Cl)cc21)C(=O)O (stereo not given)	-2.9%	?	8.4%	9.3%	6.1%	?
CC(C)CC(=O)N(c1nnc(-c2cccnc2)s1)C1CCCC1	-1.5%	1.6%	.	0.7%	-0.8%	7.0%
COc1cc(OC)cc(C(=O)Nn2c(C)nc3ccccc3c2=O)c1	-0.4%	5.9%	13.1%	-5.4%	-1.5%	-15.7%
O=C(/C=C/c1ccc[nH]1)c1ccc(F)cc1	6.0%	12µM*	?	1.1%	?	?
COc1ccc(-c2cc(C(=O)OCC(=O)Nc3ccc4c(c3)OCO4)c3ccccc3n2)cc1	21.8%	?	12.6µM*	21.1%	0.3%	?
CC(NS(=O)(=O)/C=C/c1ccccc1)C(=O)NCCc1ccc(S(N)(=O)=O)cc1 (stereo not given)	-0.2%	-3.3%	9.8%	1.5%	-1.6%	4.3%
CCS(=O)(=O)c1ccccc1C(=O)N(Cc1cccnc1)c1nc2cc(C)c(C)cc2s1	.	21.3µM*	.	.	.	.
O=c1c(-c2ccccc2)c[nH]n1-c1cccc([N+](=O)[O-])c1	?	15.1µM*	.	?	17.9%	?
CCOc1cccc(C(=O)NC(=S)Nc2cccc(NC(=O)c3ccccc3Cl)c2)c1	-6.6%	?	-29.8%	-5.7%	-3.6%	8.2µM*
CCOc1ccc(CCNC(=O)c2nc(-c3cccc(F)c3)n3c2CCCCC3)cc1OCC	.	-7.5%	.	.	.	.
CCOc1ccc(C(=O)NCC2OCCc3ccccc32)cc1 (stereo not given)	8.2%	16.9µM*	24.0%	12.6%	4.5%	?
O=C(CSc1nnc(-c2ccccc2Cl)o1)N1CCCCC1	?	15.1µM*	15.8µM*	?	4.61µM*	?
S=C(Nc1ccccc1)N1CCN(C/C=C/c2ccccc2)CC1	-8.5%	-0.2%	.	-13.4%	-4.9%	?
Cc1ccc(NC(=S)c2ccncc2)cc1	4.3%	?	.	-0.6%	-0.9%[9.26 µM]	12.3%
O=C(c1cccc(S(=O)(=O)N2CCN(c3ccc(F)cc3)CC2)c1)N1CCCC(C(F)(F)F)C1 (stereo not given)	-19.0%	5.5%	.	-21.4%	?	?
Cc1noc(C)c1C(=O)Nc1cccc2ncccc12	2.9%	0.3%	.	1.0%	-23.5%	-15.3%
SMILES	NPC1 promoter act	FLuc modulator	SMN2 splice enh	Rab9 promoter act	ELG1 genotoxic	ELG1 DNA repair
COc1ccc(C(=O)Nc2cccc(NC(=O)c3cccs3)c2)cc1	18.0%	9.53µM*	.	18.6%	0.3%	21.9%
O=C1c2ccccc2C(=O)N1CCC1=CCCCC1	5.6%	15.1µM*	21.4%	10.3%	?	?
CCCOc1ccc2[nH]c(C(=O)N/N=C/c3cc(OC)c(OC)c(OC)c3)cc2c1	10.7%	13.5µM*	.	14.1%	-5.6%	?
COc1ccccc1N(C)S(=O)(=O)c1ccc(C(=O)Nc2ccc3nc(C)sc3c2)cc1	-1.3%	-18.0%	-50.6%	-0.2%	-12.7%	25.9µM*
COc1cccc(NC(=O)CN(C)C(C)C(=O)N2CCCC2)c1 (stereo not given)	-2.7%	1.2%	.	1.8%	4.0%	15.8%
CCn1c(SCC(=O)N2CCCC2)nnc1-c1ccco1	0.7%	-0.7%	.	-0.4%	0.4%	-1.6%
c1ccc(NCC2OCc3ccccc3CO2)cc1	3.98µM*	23.9µM*	15.8µM*	2.51µM*	?	?
Cc1ccc(-c2nc3ccc(NS(=O)(=O)c4ccccc4)cc3[nH]2)o1	3.98µM*	12µM*	?	?	?	?
CCCCN(C(=O)CSCC(=O)Nc1ccc(C)cc1)c1c(N)n(Cc2ccccc2)c(=O)[nH]c1=O	4.7%	-1.7%	.	3.3%	3.2%	-11.5%
CCOc1ccc(-c2cc(C(=O)Nc3ccc4c(c3)OCCO4)c3ccccc3n2)cc1	25.1%	2.39µM*	?	?	1.8%	-19.2%
O=C1SC(SC(=Nc2ccccc2)Nc2ccccc2)C(=O)N1c1ccccc1 (stereo not given)	13.2%	?	?	25.4%	17.5%	?
Cc1ccc(C(=O)Nc2ccc(N3CCN(S(C)(=O)=O)CC3)cc2)cc1C	0.0%	6.5%	.	1.3%	-2.2%	-11.4%
COc1ccccc1/C=N/NC(=O)c1ccc2c(c1)OCO2	11.5%	6.75µM*	.	17.8%	8.3%	?
CCOC(=O)C(Cc1c[nH]c2ccccc12)NC(=O)c1ccco1 (stereo not given)	1.2%	21.3µM*	-9.2%	-9.7%	19.8%	19.0%
Nc1ccc2nc3c(=O)n(CCc4ccccc4)c(=O)[nH]c3nc2c1	-1.4%	-13.6%	.	17.2%	-3.2%	?
Cc1ccc(C(=O)N2N=C(c3ccc(NS(C)(=O)=O)cc3)CC2c2cccs2)cc1 (stereo not given)	-4.2%	-0.2%	.	-1.9%	-3.1%	?
CCOc1ccc(C(=O)NNC(=O)CNC(=O)c2ccc(C)s2)cc1OC	-3.8%	-3.2%	.	2.9%	1.5%	26.1%
O=C(NC(=S)Nc1ccccc1N1CCN(C(=O)c2ccccc2)CC1)c1cccs1	-7.5%	5.5%	.	-7.6%	9.2%	?
O=C(/C=C/c1cccc([N+](=O)[O-])c1)c1ccc2c(c1)OCCO2	14.1%	?	18.0%[1.84 µM]	3.4%	?	?
CNCCCOc1ccc2c(c1)CCC2	15.5%	-0.9%	11.0%	24.1%	5.4%	?
Nc1ccc2nc(CCc3ccccc3)[nH]c2c1	19.8%	?	?	?	15.1%	?

Screening results as filed in PubChem.
